From PubChem BioAssay (EPA / NIEHS)
“And” between values parts separate entries of the source, which are not always exact repeats. Equal values may be shown once. Results filed as inconclusive are left out. A structure can be active in one record and inactive in another. The source made the active and inactive calls. Rule for the calls: active = hit-call score of the fitted dose curve at least 0.9, where 1 is the maximum; inconclusive = response in the unintended direction; inactive = score below 0.9.

target: chicken Estrogen Receptor (ERa), ESR1 (gene 396099) (UniProt P06212); assay: ATG_chERa_XSP2: Attagene TRANS-FACTORIAL Multi-Species (XSP2) HepG2 Assay for chicken Estrogen Receptor (ERa) (AID 2283817);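 note: actives raise reporter signal above DMSO so AC50 reflects ER activation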
Method: ATG_XSP2_multi-species_TRANS is a cell-based, multiplexed assay created by modifying the existing Attagene TRANS-FACTORIAL system to include a panel of nuclear receptors from some or all the following species: human (Homo sapiens), mouse (Mus musculus), frog (Xenopus laevis), zebrafish (Danio rerio), chicken (Gallus gallus), and turtle (Chrysemys picta). The ECOTOX-FACTORIAL format uses HepG2, a human liver cell line, with measurements taken at 24 hours after chemical dosing in a 24-well plate. Xsp2 included 3 nM 6-alpha-fluorotestosterone and 1.5 nM norgestrel to stimulate the androgen receptor.ATG_chERa_XSP2 is one of 29 assay components measured or calculated from the ATG_XSP2_multi-species_TRANS assay. It is designed to make measurements of mRNA induction, a form of inducible reporter, as detected with fluorescence intensity signals by Reverse transcription polymerase chain reaction (RT-PCR) and Capillary electrophoresis technology.The assay endpoint ATG_chERa_XSP2 was analyzed in the positive analysis fitting direction relative to DMSO as the negative control and baseline of activity. Using a type of inducible reporter, measures of mRNA for gain-of-signal activity can be used to understand the reporter gene at the transcription factor-level as they relate to the gene ER. Furthermore, this assay endpoint can be referred to as a primary readout, because this assay has produced multiple assay endpoints where this one serves a reporter gene function. To generalize the intended target to other relatable targets, this assay endpoint is annotated to the nuclear receptor intended target family, where the subfamily is steroidal.
Human liver HepG2 cells are transiently transfected with multiple reporter transcription units (MRTUs) in 6-well plates using FuGene 6 reagent (Roche; 3 ml FuGene/1 mg DNA). The MRTU constructs are regulated by a cis-regulating element (promoter). […] A major difference between the CIS and TRANS system is that in CIS activities of endogenous TFs are measured, whereas the TRANS assay evaluates changes in activities of exogenous, chimeric NR-Gal4 proteins. […] At the end of 24 hour incubation, total RNA was isolated using TriZol reagent (Invitrogen). The isolated RNA is then reverse-transcribed using oligo(dT) primer and Mo-MLV reverse transcriptase (Invitrogen) with DNAse I (Ambion) treatment for 30 min. The one-tenth of the produced cDNA was amplified by PCR using Taq DNA polymerase (Invitrogen) and two reporter sequence-specific primers. The PCR products were fluorescently labeled by primer extension with 6-arboxyfluorescein (6-FAM) 5'-labeled reporter sequence-specific primer (2 min at 95 C, 20 s at 68 C and 10 min at 72 C) and these products were digested with 5U of HpaI (New England Biolabs) for 2h at 37 C. The fragments were purified using Qiaquick PCR columns (Qiagen), analyzed on an ABI 3130xL genetic analyzer (Applied Biosystems) with peak positions identified by using a set of X-rhodamine (ROX)-labeled MapMarker1000 molecular weight standards (BioVentures). The raw capillary electrophoresis data was processed using Attagraph software (Attagene).

chicken Estrogen Receptor (ERa), ESR1 (gene 396099), sequence (P06212 whole entry, looked up): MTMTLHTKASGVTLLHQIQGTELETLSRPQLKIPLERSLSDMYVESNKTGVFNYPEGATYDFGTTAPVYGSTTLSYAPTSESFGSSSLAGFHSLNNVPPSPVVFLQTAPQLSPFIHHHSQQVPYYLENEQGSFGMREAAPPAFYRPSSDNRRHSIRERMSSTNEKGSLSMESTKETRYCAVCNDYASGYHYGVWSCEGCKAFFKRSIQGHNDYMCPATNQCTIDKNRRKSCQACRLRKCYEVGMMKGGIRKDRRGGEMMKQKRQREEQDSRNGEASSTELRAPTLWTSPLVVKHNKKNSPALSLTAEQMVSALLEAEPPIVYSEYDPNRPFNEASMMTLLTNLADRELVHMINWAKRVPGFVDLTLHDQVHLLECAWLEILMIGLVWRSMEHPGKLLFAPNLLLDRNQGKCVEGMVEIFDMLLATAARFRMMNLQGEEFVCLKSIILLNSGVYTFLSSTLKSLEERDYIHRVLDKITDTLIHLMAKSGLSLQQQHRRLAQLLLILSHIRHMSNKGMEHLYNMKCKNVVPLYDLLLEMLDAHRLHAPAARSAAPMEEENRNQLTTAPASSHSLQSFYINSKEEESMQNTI

| SMILES | AC50 | outcome |
| --- | --- | --- |
| CC1(C)CCC(Cc2ccc(Cl)cc2)C1(O)Cn1cncn1 (configuration not stated) | 3.58 µM (active) | – |
| C[C@]12CC[C@H](O)CC1=CC[C@@H]1[C@@H]2CC[C@]2(C)C(=O)CC[C@@H]12 | 2.19 µM (active) and 1.14 µM (active) | – |
| CC(C)(C)c1cc(O)ccc1O | 24.6 µM (active) | – |
| COP(=O)(OC)O/C(=C\Cl)c1cc(Cl)c(Cl)cc1Cl | 4.9 µM (active) | – |
| CC(C)(C)CC(C)(C)c1ccc(O)cc1 | 4.49 µM (active) | – |
| Oc1c(I)cc(I)cc1I | 2.58 µM (active) | – |
| CC12CC1(C)C(=O)N(c1cc(Cl)cc(Cl)c1)C2=O (configuration not stated) | 58.5 µM (active) | inactive |
| C[C@]12CCC(=O)C[C@@H]1CC[C@@H]1[C@@H]2CC[C@]2(C)[C@@H](O)CC[C@@H]12 | – | inactive |
| C[C@H]1CCCC(=O)CCC/C=C/c2cc(O)cc(O)c2C(=O)O1 | 6.03 nM (active) and 1.45 nM (active) | – |
| CC(C)C1CCC(Cc2ccc(Cl)cc2)C1(O)Cn1cncn1 (configuration not stated) | – | inactive |
| Oc1ccc(-c2ccccc2)cc1 | 712 nM (active) and 200 nM (active) | – |
| Clc1ccc(C2(Cn3cncn3)CC(Br)CO2)c(Cl)c1 (configuration not stated) | 3.47 µM (active) | inactive |
| CC(=O)C=C(C)C | – | inactive |
| O=S(=O)(c1ccc(Cl)cc1)c1ccc(Cl)cc1 | 35.3 µM (active) and 19.3 µM (active) | – |
| O=C1C2(Cl)C3(Cl)C4(Cl)C(Cl)(Cl)C5(Cl)C3(Cl)C1(Cl)C5(Cl)C24Cl (configuration not stated) | 1.33 µM (active) | – |
